This is one part of a sample in which hits are shown more often than they occur.
Cruzain inh Det: inhibitors of Trypanosoma cruzi cruzain with detergent. 200,000 tested, 0.43% active. purified cruzain, Z-FR-AMC fluorescence, 0.01% Triton. P25779. Potency, µM, for inactives: max response, negative = inhibition, most hits filed as inhibitors;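 further: plate controls were neutral wells for no effect and buffer without enzyme for full effect; nearly all actives have a fitted effect of over 40% in size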
Target sequence (P25779 123-467 limits assumed): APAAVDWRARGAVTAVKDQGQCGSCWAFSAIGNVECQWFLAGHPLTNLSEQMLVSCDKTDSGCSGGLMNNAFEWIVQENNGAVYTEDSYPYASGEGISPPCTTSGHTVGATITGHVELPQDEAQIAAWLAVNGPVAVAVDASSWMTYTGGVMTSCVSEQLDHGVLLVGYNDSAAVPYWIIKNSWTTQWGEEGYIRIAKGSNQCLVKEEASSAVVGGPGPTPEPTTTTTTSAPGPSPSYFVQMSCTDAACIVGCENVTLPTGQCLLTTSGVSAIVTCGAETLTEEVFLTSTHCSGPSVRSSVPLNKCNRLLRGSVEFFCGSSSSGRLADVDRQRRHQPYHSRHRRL
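Sodium acetate buffer (100 mM, pH 5.5) containing 5 mM DTT and 0.01% Triton X-100 hosted 1.5 nM cruzain and test compound for 15 min at room temperature. Cleavage of 2 uM Z-FR-AMC was then tracked by fluorescence.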
NS1 function inh: inhibitors of influenza NS1 protein function. Potency, µM (series often up to 46.1 µM), inactives show top-dose activity, positive = more growth. 270,000 tested, 0.4% active; calls by dose curve; further: actives are rising curves; nearly all actives have a fitted effect of over 50% in size
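In this qHTS, NS1 from influenza A is expressed in budding yeast, where it slows growth. Cells are switched from glucose to 2% galactose medium (pH 6.0, -URA), treated with compound, and growth recovery is read at OD600.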
Cruzain noTriton: cruzain (T. cruzi) inhibition without detergent. AID 1476. P25779. Potency, µM, without a hit: max response, negative = inhibition, most hits filed as inhibitors. 200,000 tested, 2.3% active. purified cruzain, Z-FR-AMC fluorescence, no detergent;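 further: plate controls were enzyme without inhibitor for no effect and buffer without enzyme for full effect; nearly all actives have a fitted effect of over 40% in size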
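Detergent-free condition (0.00005% Triton X-100) in acetate buffer pH 5.5 with DTT. 1.5 nM enzyme and compound were pre-mixed 15 min, then 2 uM Z-FR-AMC substrate added; reaction progress from fluorescence change between first and third reads (60 s).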
* = called active by the depositor; u = inconclusive; x = no result given. Unless noted, the call rests on the fitted dose curve; in most records, active means well fitted curve in the direction sought with a large enough effect; inconclusive means small, poorly fitted or top-dose-only effect, or another doubt; inactive means no such curve, though single readings can be large; an effect the other way counts as inactive or inconclusive. Potency means the concentration at half of the fitted maximal effect.

SMILES	Cruzain inh Det	NS1 function inh	Cruzain noTriton
CC(C)c1ccc(N2C(=O)CS(=O)(=O)C23C(=O)N(Cc2cccc(F)c2)c2ccccc23)cc1 (stereo not given)	-3%	x	2.5µM*
O=C(/C=C/c1cccs1)N1CCOCC1	-6%	9%	6.3µM*
COc1ccc(S(=O)(=O)Nc2ccc(F)cc2)cc1N(C)S(=O)(=O)c1ccc(Cl)cc1	-3%	5%	20µM*
COc1ccccc1NS(=O)(=O)c1cc(N)ccc1N1CCCCC1	x	11%	x
CCOC(=O)c1cc(-c2ccccc2)n(-c2cccc(C(=O)NC(C)(C)C)c2)c1C	0%	x	-1%
NC(=O)CC[C@H](NC(=O)c1ccc(F)cc1)C(=O)OCC(=O)Nc1ccc(N2CCOCC2)cc1	25µM*	-6%	u
Cc1cc(N2CCN(C)CC2)nc(-c2ccccc2O)n1	x	1%	x
COc1ccc(NS(=O)(=O)c2ccc(OC)c(N(C)S(=O)(=O)c3ccc(Cl)cc3)c2)cc1	-1%	22%	-21%
O=C1NC(=O)N(CCC2=CCCCC2)C(=O)/C1=C\c1cccs1	-3%	15%	7%
Cc1cccc(C)c1OCC(=O)N=Nc1c(O)[nH]c2ccc(Br)cc12	2%	4%	-23%
CCOC(=O)c1cc(-c2ccccc2)n(-c2cccc(C(=O)Nc3ccc(OC)cc3)c2)c1C	-1%	x	25µM*
O=C1CSCN1c1ccc(Cl)c(Cl)c1	x	-2%	x
CC(=O)c1cccc(NC(=O)c2ccc3c(c2)N(Cc2ccc(C)cc2)CCS3)c1	-13%	x	13µM*
COc1ccc(NS(=O)(=O)c2ccc(NS(=O)(=O)c3ccc4c(c3)OCCO4)cc2)cc1	-10%	x	2%
Cc1sc2nc(CSc3cccc(C(F)(F)F)c3)[nH]c(=O)c2c1C	-3%	5%	25µM*
c1ccc(-c2ccc(C3=Nn4c(nnc4-c4cc(-c5ccccc5)n[nH]4)SC3)cc2)cc1	1%	26%	3.2µM*
COc1ccc(CNS(=O)(=O)c2ccc(C(=O)N(C)C)s2)cc1	0%	x	4%
CN(C)Cc1c(O)c(Cl)cc2c3c(c(=O)oc12)CCCC3	u	2%	13µM*
C[N+]1(CCC[N+]2(C)C[C@H]3[C@H](C2)[C@H]2C=C[C@@H]3CC2)CCOCC1 (stereo not given in full)	0%	5%	10%
Cc1cccc(C)c1NC(=O)Cn1cnc2c(=O)n(C)c(=O)n(C)c21	-5%	-3%	-3%
C[C@@H](C(=O)NCc1ccccc1)[C@H]1C[C@]1(C)[C@H](NC(=O)OCc1ccccc1)c1ccccc1	-3%	17%	0%
CC(=O)c1c(N2CCN(Cc3ccccc3)CC2)[nH]c(-c2ccccc2)nc1=S	-11%	0%	10µM*
COCCCNC(=O)/C(C#N)=C/c1c(N2CCN(C)CC2)nc2c(C)cccn2c1=O	x	10%	x
Cc1ccc(C(=O)c2sc3c(c2N)c(=O)[nH]c(=O)n3CCc2ccccc2)cc1	-15%	24%	13µM*
Cc1cc(NC(=O)CSc2nnc(CNc3ccc(F)cc3)n2C2CCCCC2)no1	1%	5%	-3%
SMILES	Cruzain inh Det	NS1 function inh	Cruzain noTriton
CCOC(=O)CNC(=O)O[C@H]1C(=O)c2cc(OC)ccc2O[C@@H]1c1ccc(OC)c(Br)c1	-1%	x	13µM*
CCOc1cc(C(C#N)N2CCOCC2)ccc1OC (stereo not given)	2%	-2%	2%
COc1ccc(NC(=O)C2(c3ccc(NC(=O)c4ccc(OC)c(OC)c4)cc3)CCCC2)cc1	2%	-3%	2%
Cc1nc(CN(C)C(=O)CC2C(=O)NCCN2Cc2ccc(-c3ccccc3)cc2)cs1 (stereo not given)	x	-30%	x
N=C(N)c1ccc(/C=C\c2ccc(C(=N)N)cc2)cc1	-25%	-48%	3.2µM*
CCc1ccc2nc(N3C(=O)C(O)=C(C(=O)c4ccco4)C3c3cccs3)sc2c1 (stereo not given)	25µM*	13%	u
Brc1ccccc1CN1CCC(N2CCCCC2)CC1	6%	u	12%
O=C(CSc1nc2ccccc2s1)NCCOc1ccccc1	-5%	-4%	0%
COc1ccc(Cl)cc1-n1cc(-c2ccccc2)nc1SCC(=O)Nc1ccc(C)cc1	1%	x	u
N#Cc1ccc(-c2csc(NNC(=O)c3ccccc3)n2)cc1	1%	12%	u
COc1ccc(NC(=O)NNC(=O)c2cc3occc3n2C)c(OC)c1	x	23%	x
O=C(NCc1ccccn1)C(=O)NCC1OCCN1S(=O)(=O)c1ccc(Br)cc1 (stereo not given)	x	-4%	x
Cc1cc(C)c(C(=O)NCC2CCCO2)c(C)c1C(=O)NCC1CCCO1 (stereo not given)	x	-1%	x
